According to PubChem BioAssay AID651956 (Broad Institute, 2012):
Measured potencies and affinities stand elsewhere. Results filed as inconclusive are left out. Calls of active or inactive are those of the source.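 The calls were made as follows: active = in every test run, a fitted half-maximal concentration for signal decrease at or below twice the highest tested concentration; inconclusive = runs disagree, flat 30 to 70% decrease, or poor fit; inactive = the rest.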

test: activation of miR-122 Renilla sensor silencing – cell-based, Huh7 psiCHECK-miR122, Renilla luciferase, cherry-picked, dose response (AID 651956); conditions: Huh7 psiCHECK-miR122 Renilla luciferase reporter, 48 h; series mostly up to 35 µM;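 also: Renilla luciferase from a miR-122 sensor reporter so lower signal means miR-122 activation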

| SMILES | outcome |
| --- | --- |
| CCOc1ccc(C(CCc2ccccc2)NC(=O)c2ccccc2F)cc1OCC (configuration not stated) | inactive |
| CC(C)C(=O)Nc1ccc2c(c1)C(=O)N(C)[C@H]1CC[C@@H](CC(=O)NCc3ccccc3F)O[C@H]1CO2 | inactive |
| Cc1c(CC(=O)NCCCC(=O)O)c(=O)oc2cc3occ(-c4ccccc4)c3cc12 | inactive |
| CN1C(=O)c2cc(NC(=O)c3cccs3)ccc2OC[C@@H]2O[C@H](CC(=O)NCC(F)(F)F)CC[C@H]21 | inactive |
| O=C(Nc1ccccc1F)N1C[C@H]2[C@@H](c3ccccc31)[C@@H](CO)N2C(=O)C1CC1 | inactive |
| N#Cc1ccc(NC(=O)Nc2ccc(Oc3ccc(NC(=O)Nc4ccc(C#N)cc4)cc3)cc2)cc1 | inactive |
| CO[C@@H]1CN(C)C(=O)c2ccc(NS(=O)(=O)c3cccc(F)c3)cc2OC[C@@H](C)NC[C@H]1C | inactive |
| CN(C[C@H]1N[C@@H](CO)[C@H]1c1ccc(-c2ccccc2)cc1)C(=O)C1CCC1 | inactive |
| CN1C(=O)c2cc(NC(=O)c3cccc(F)c3)ccc2OC[C@H]2O[C@H](CC(=O)NC3CCC3)CC[C@@H]21 | inactive |
| CCC(=O)N1[C@H](CO)[C@H](c2ccccc2)[C@H]1CNC(=O)CN1CCOCC1 | inactive |
| O=C(C1CC1)N(CCN(C(=O)C1CC1)c1ccccc1)c1ccccc1 | inactive |
| CN1C(=O)c2cc(NC(=O)c3ccc(C(F)(F)F)cc3)ccc2OC[C@@H]2O[C@@H](CC(=O)NCc3ccc4c(c3)OCO4)CC[C@H]21 | inactive |
| C=CCc1c(OC)ccc2ccc(=O)oc12 | inactive |
| COc1cc(NC(=O)c2c(F)c(F)c(F)c(F)c2F)c(OC)cc1Cl | inactive |
| COCC(=O)NC[C@H]1[C@@H](c2ccc(C3=CCCC3)cc2)[C@H](CO)N1C(=O)C1CC1 | inactive |
| Cn1c(NC(=O)c2ccco2)c(-c2ccccc2Cl)c(=O)c2ccccc21 | inactive |
| O=C(COc1cccc2ccccc12)Nc1nc2ccccc2[nH]1 | inactive |
| CC(=O)Nc1ccc(-c2cc(-c3ccc(NC(C)=O)cc3)nc(-c3ccc(NC(C)=O)cc3)n2)cc1 | inactive |
| CN(C[C@H]1[C@H](c2ccccc2)[C@@H](CO)N1CC1CC1)C(=O)c1cccc(F)c1 | inactive |
| COc1ccccc1CNc1nc(Nc2ccccc2Cl)c2sccc2n1 | inactive |
| CN1C(=O)c2cc(NC(=O)Nc3ccc(Cl)cc3)ccc2OC[C@H]2O[C@H](CC(=O)NCCN3CCCCC3)CC[C@H]21 | inactive |
| COc1cccc(CNC(=O)C[C@@H]2CC[C@@H]3[C@H](COc4ccc(NC(C)=O)cc4C(=O)N3C)O2)c1 | inactive |
